Here are results for 36 compounds from PubChem BioAssay.

Molecules are shown by their SMILES.

This experiment is described as follows: compounds binding Alexa647 anti-His antibody – biochemical, small-molecule microarray, 635 nm fluorescence, artefact control for SMM control protein annotation, primary screen (AID 1128).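 Also: score merges feature fluorescence with signal-to-noise for each printed compound spot.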 The conditions noted are these: higher = more signal.
Turning to `C=CCC(OC(C)=O)[C@@H]1[C@@H](N(Cc2cccc3ccccc23)C(=O)c2cccc3ccccc23)c2cc(OCCCO)ccc2N1C(=O)c1ccc2ccccc2n1` (stereo partly specified), the composite z-score was found to be 0.833.
In turn, `COc1ccc(C(O)C2C=CC3C(=O)NC(=O)C3N2Nc2ccccn2)cc1OCc1ccccc1` (stereo unspecified) came in with a composite z-score of 0.834.
Turning to `CCCN1C(=O)[C@@]2(CCC(=O)OC(C)(C)C)N=C(c3ccc(OCCCO)cc3)O[C@H]2c2ccccc21`, the composite z-score is 2.6.
To `COc1cccc(C(=O)O[C@H]2CC[C@]3(C)C4=C(CCC3C2(C)C)[C@]2(C)CC[C@H]([C@H](C)CCCC(C)C)[C@@]2(C)CC4)c1` (stereo partly specified) belongs 0.0291; to `COc1cc2c(cc1OC)CN(C(=O)[C@@H]1[C@H]3C(=O)O[C@H](c4ccccc4)[C@H](c4ccccc4)N3[C@H](c3ccccc3OCCO)[C@@]13C(=O)Nc1ccc(C#CCNC(N)=O)cc13)CC2`, 1.62.
Regarding `CN(C)CCCCNC(=O)[C@H]1C[C@H]2C(=O)N[C@@H](Cc3ccccc3)C(=O)N2[C@H]1c1ccc(O)cc1`, the composite z-score came to 0.499.
The compound `COc1ccc(CCN2C(=O)[C@@]3(Cc4ccccc42)c2ccccc2C(=O)N(Cc2ccccc2Cl)[C@H]3c2ccc(CO)cc2)cc1` displayed a composite z-score of -1.74.
`CCCCCCCCCCC(O)C1C=CC2C(=O)N(Cc3ccccc3)C(=O)C2N1n1cnnc1` (stereo unspecified) displayed a composite z-score of -0.244.
The compound `COCCOC(=O)N1C(=O)[C@@]2(c3cc(C#CCC(C(=O)OC)C(=O)OC)ccc31)[C@H](C(=O)N1CCN(c3ncccn3)CC1)[C@H]1C(=O)O[C@H](c3ccccc3)[C@H](c3ccccc3)N1[C@@H]2c1ccc(OCCO)cc1` showed a composite z-score of 1.61.
Turning to `C=C(COC)C(=O)CC[C@@H](OC(=O)c1cccnc1)c1ccc(CO)o1`, the composite z-score was -0.131.
On to `C=C[C@@H](COC(C)=O)N(Cc1ccc([N+](=O)[O-])cc1)S(=O)(=O)c1ccc(Br)cc1`, for which the composite z-score was found to be 1.6.
Compound `O=C1O[C@@H](c2ccccc2)[C@@H](c2ccccc2)N2[C@@H](c3ccc(O)cc3)[C@]3(C(=O)Nc4ccc(C#CC5(O)CCCCCC5)cc43)[C@@H](C(=O)N3CCCCCCC3)[C@H]12` came in with a composite z-score of 1.47.
For `COC(=O)C[C@@H]1C[C@H](C)[C@]2(O1)C(=O)N(Cc1ccccc1)c1ccc(NC(C)=O)cc12`, the composite z-score is 0.716.
For the compound `CC(C)(C)N1CC=CC23O[C@@H]4C=CCOC(=O)[C@@H]4[C@H]2C(=O)N(CCCCCO)[C@@H]3C1=O` (stereo partly specified), the composite z-score turned out to be 3.57.
Under `C=CCN1C(=O)[C@]2(O[C@H](CCO)[C@@H]([Si](C)(C)c3ccc(OC)cc3)[C@@H]2C)c2cc(NC(=O)[C@H](C)O)ccc21` stands 1.58; under `C=CC(=C)C1=CCO[C@@H]1[C@H]1CCCN1S(=O)(=O)c1ccccc1[N+](=O)[O-]`, 0.2; under `COc1ccc(NN2C(C(O)c3ccc(OC)c(OCc4ccccc4)c3)C=CC3C(=O)N(C4CCCCC4)C(=O)C32)cc1` (stereo unspecified), 0.867.
`[N-]=[N+]=NCc1ccccc1[C@@H]1OC(c2ccc(OCCCO)cc2)=N[C@]1(Cc1ccccc1)C(=O)N1CCCCC1` came in with a composite z-score of 2.4.
`CC(C)(C)N1CC=CC23O[C@@H]4/C=C\CCCOC(=O)C4[C@H]2C(=O)N(CCO)[C@@H]3C1=O` (stereo partly specified): the composite z-score was found to be 0.543.
In turn, `O=C1O[C@H](c2ccccc2)[C@H](c2ccccc2)N2[C@H]1[C@@H](C(=O)O)[C@]1(C(=O)Nc3ccc(C#CC4=CCCCC4)cc31)[C@H]2c1ccc(OCCO)cc1` gave a composite z-score of 0.463.
As to `COC(=O)C[C@H]1O[C@]2(C(=O)N(Cc3ccccc3)c3ccc(NC(C)=O)cc32)[C@@H](C)[C@@H]1[Si](C)(C)c1ccc(OC)cc1`, the composite z-score worked out at 0.242.
Turning to `CC(C)CNC(=O)[C@@H]1c2ccccc2C(=O)N(Cc2cc(C(F)(F)F)cc(C(F)(F)F)c2)[C@H]1c1ccc(CO)cc1`, the composite z-score is -0.137.
Regarding `COc1ccccc1CN1C(=O)c2ccccc2[C@@H](C(=O)NCCN2CCOCC2)[C@@H]1c1ccc(CO)cc1`, the composite z-score was -0.355.
Under `NCCCCCCNC(=O)[C@H]1C[C@H]2C(=O)NCC(=O)N2[C@H]1c1cccc(OCCO)c1` stands 0.869; under `COCCOC(=O)N1C(=O)[C@@]2(c3ccccc31)[C@H](C(=O)NC[C@H](O)c1ccccc1)[C@H]1C(=O)O[C@H](c3ccccc3)[C@H](c3ccccc3)N1[C@@H]2c1ccc(OCCO)cc1`, 0.791.
Consider `CC(C)N1CC=CC23O[C@@H]4C=CCOC(=O)[C@@H]4[C@H]2C(=O)N(CCO)[C@@H]3C1=O` (stereo partly specified), for which the composite z-score was found to be 0.386.
The compound `COC(=O)[C@@]1(Cc2ccccc2)[C@H]2c3cc(C(=O)N4CCCC4)n(C)c3C[C@H]2CN1C(=O)c1ccccc1` registered a composite z-score of 1.95.
The compound `O=C1[C@]2(CO)C=C(Br)[C@@H](C[C@@H]2c2ccccc2)[C@@]12CO2` gave a composite z-score of 0.123.
The compound `CCCCC(O)C1C=CC2C(=O)N(C3CCCCC3)C(=O)C2N1Nc1ccc(OC)cc1` (stereo unspecified) showed a composite z-score of 0.17.
Turning to `COc1ccc(C(O)C2C=CC3C(=O)N(c4ccccc4)C(=O)C3N2Nc2ccc([N+](=O)[O-])cc2)cc1OCc1ccccc1` (stereo unspecified), the composite z-score amounted to 1.71.
Compound `Cc1ccc(S[C@]2(C(=O)NCc3ccccc3)CC(=O)N(Cc3ccccc3)[C@@H]2c2ccc(CO)cc2)cc1` gave a composite z-score of 3.05.
Compound `C=C(COC)/C(=C/C[C@H](OC(=O)c1ccncc1)c1cccc(OCCO)c1)c1cc(C(=O)OC)ccc1OC` displayed a composite z-score of 0.844.
`COC(=O)[C@@]1(Cc2ccccc2)[C@H]2c3cc(C(=O)N(C)C)n(Cc4cc(C)n(C)n4)c3C[C@H]2CN1C(=O)c1ccccc1`: the composite z-score was 1.95.
Under `COC(=O)[C@@]1(Cc2ccccc2N=[N+]=[N-])COC(c2ccc(OCCCO)cc2)=N1` stands 1.19.
Under `CN1CCC(CCCO)=CC1c1ccc(CN2CCCC2)cc1` (stereo unspecified) stands 0.358; under `CC(=CC1CCCCC1)[C@@H](NC(=O)c1ccc(C(F)(F)F)cc1)c1ccc(-c2ccccc2)cc1`, -0.453.
